Publication PMC4336329 (PLoS ONE, 2015)
Out of some 310,000 compounds screened, about 14,000 (4.5%) showed an effect of 50% or more. Effects have a minus sign here. Only a selection was taken, and strong results are over-represented in it overall.

biological target: human ether-à-go-go-related gene (hERG) potassium channel (human, UniProt Q12809); assay: primary screen, population patch clamp on CHO cells stably expressing hERG; higher = less effect of the substance
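Also: peak tail current of the secondary pulse compared with the same well before compound.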

human ether-à-go-go-related gene (hERG) potassium channel, sequence (Q12809 whole entry, looked up): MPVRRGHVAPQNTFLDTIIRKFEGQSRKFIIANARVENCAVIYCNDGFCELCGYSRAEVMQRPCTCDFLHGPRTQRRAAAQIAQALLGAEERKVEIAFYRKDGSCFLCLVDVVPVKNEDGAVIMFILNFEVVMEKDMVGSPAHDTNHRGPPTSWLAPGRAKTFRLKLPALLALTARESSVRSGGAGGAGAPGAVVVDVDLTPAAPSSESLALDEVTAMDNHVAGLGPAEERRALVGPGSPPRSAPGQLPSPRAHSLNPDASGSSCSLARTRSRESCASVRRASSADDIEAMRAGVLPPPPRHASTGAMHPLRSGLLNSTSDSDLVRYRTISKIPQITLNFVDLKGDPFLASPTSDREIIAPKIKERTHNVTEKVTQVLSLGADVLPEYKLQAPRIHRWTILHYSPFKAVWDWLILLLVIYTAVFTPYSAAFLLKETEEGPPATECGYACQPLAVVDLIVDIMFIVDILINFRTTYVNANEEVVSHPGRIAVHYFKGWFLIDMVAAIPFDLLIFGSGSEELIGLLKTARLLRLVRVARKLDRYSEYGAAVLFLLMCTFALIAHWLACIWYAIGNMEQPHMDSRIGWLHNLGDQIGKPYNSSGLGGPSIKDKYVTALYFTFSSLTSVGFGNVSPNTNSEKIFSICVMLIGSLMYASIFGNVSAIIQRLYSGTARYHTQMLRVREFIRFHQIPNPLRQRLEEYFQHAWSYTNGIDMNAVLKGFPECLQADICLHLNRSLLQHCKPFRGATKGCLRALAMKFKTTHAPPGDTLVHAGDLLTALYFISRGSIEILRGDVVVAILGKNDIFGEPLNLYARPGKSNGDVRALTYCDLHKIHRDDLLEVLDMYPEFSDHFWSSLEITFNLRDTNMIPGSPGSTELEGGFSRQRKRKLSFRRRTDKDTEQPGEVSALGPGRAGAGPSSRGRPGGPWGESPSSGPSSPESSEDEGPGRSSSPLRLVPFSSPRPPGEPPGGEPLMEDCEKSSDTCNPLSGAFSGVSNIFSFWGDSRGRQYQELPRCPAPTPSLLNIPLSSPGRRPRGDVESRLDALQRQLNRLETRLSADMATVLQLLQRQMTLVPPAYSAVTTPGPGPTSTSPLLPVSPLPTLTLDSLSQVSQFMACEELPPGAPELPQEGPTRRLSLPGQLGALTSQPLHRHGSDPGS

| SMILES | hERG current change (%, negative = inhibition) at 10uM |
| --- | --- |
| CC1(C)CC(=O)C=C(Nc2cccc(F)c2)C1 | 17% |
| CCOC(=O)c1ccc(-n2ccnc2)c(NC(=O)c2cccc(Br)c2)c1 | -42.1% |
| CC(C)CN(CC(C)C)C(=O)CN1c2cccc3cccc(c23)S1(=O)=O | 18.1% |
| COc1ccc(Nc2nc(C(=O)NCc3ccco3)cs2)cc1 | -14.4% |
| c1csc(C2Nc3cccc4cccc(c34)N2)c1 | -17.2% |
| COc1ccc(CCNC(=O)c2ccc(-c3ccc([N+](=O)[O-])cc3Cl)o2)cc1 | 4.64% |
| Cc1ccc(NC(=S)N(CCN(C)C)Cc2cccs2)cc1C | -46.7% |
| COc1ccc2[nH]cc(CCNC(=O)Cc3ccc(Cl)cc3)c2c1 | 2.05% |
| Cc1cccn2c(=O)c3cc(C(=O)NCCN4CCOCC4)c(=N)n(CCc4ccccc4)c3nc12 | -75% |
| COc1ccc(CCNC(=S)N2CCC(Cc3ccccc3)CC2)cc1OC | -41.1% |
| CCOc1cccc(=O)c2c(C)n(CC(=O)c3ccccc3)c(C)c12 | -6.91% |
| O=C(NCCc1ccccc1F)C1CC(=O)N(c2ccccc2)C1 (centres unmarked) | 1.17% |
| COc1ccc(-c2csc3ncnc(NCCCO)c23)cc1 | -13.3% |
| COc1ccccc1CN1CCN(Cc2nc(-c3cccs3)no2)CC1 | -42.8% |
| CCc1nc(NCc2ccccc2)c(C#N)c2c1CCCC2 | 23.3% |
| O=S1(=O)CCC(N=Nc2c(O)n(Cc3ccccc3)c3ccccc23)C1 (centres unmarked) | -25.1% |
| Cc1ccc(-c2nn(C)c(=O)c3ccccc23)cc1CN1CCOCC1 | -1.21% |
| CCOC(=O)C1CCN(C(=O)Cn2nc(C)n3nc(-c4ccc(CC)cc4)cc3c2=O)CC1 | 5.33% |
| CCOc1ccc(C(=O)Nc2cccc3nsnc23)cc1[N+](=O)[O-] | 5.23% |
| COc1ccccc1C(=O)Nc1ccnn1C1CCN(C(=O)c2cnsn2)CC1 | -62.2% |
| O=c1c2ccccc2c(C=NCCc2ccccc2)c(O)n1Cc1ccccc1 | -5.61% |
| O=C(CCc1ccc(Oc2cc([N+](=O)[O-])cc([N+](=O)[O-])c2)cc1)N1CCCCCC1 | -30.2% |

| SMILES | hERG current change (%, negative = inhibition) at 10uM |
| --- | --- |
| Cc1nnc(SCc2cc(=O)[nH]c(/N=C(\N)Nc3ccccc3Sc3ccccc3)n2)s1 | -11.1% |
| O=C(NCCCN1CCN(c2ccc(F)cc2)CC1)NC12CC3CC(CC(C3)C1)C2 | -73.2% |
| COc1ccccc1CN(C)C(=O)c1ccc(COc2ccccc2)cc1 | 6.77% |
| O=C(O)COc1ccc(S(=O)(=O)NCCc2ccccc2)cc1 | 6.4% |
| Cc1ccc(C)c(CN2CCC(CNC(=O)Nc3ccc(C)c(C)c3)CC2)c1 | -74.3% |
| COCCNC(=O)C1CC(=O)N(c2ccc(OC)cc2)C1c1ccc(OC)cc1 (centres unmarked) | 9.03% |
| O=C(c1ccco1)N1CCN(c2nnc(-c3ccccc3)c3ccccc23)CC1 | -75.8% |
| COc1ccc(OCC(O)CN2CCCCCC2)cc1 (centres unmarked) | 9.18% |
| COC(=O)C1=C(c2ccc(F)cc2OCc2ccccc2)C[C@@H]2CC[C@H]1N2C(=O)NCc1ccccc1 | -1.03% |
| COc1ccc(C(=O)NNC(=O)c2ccncc2)cc1[N+](=O)[O-] | 25.2% |
| CSc1ccc(CCNC(=O)c2cc(-c3ccccc3)c(N3CCOCC3)s2)cc1 | -1.02% |
| CN(C)Cc1ccccc1C1(O)c2ccccc2CSc2ccccc21.Cl (centres unmarked) | 9.09% |
| COC(=O)C(C)Oc1ccc2c3c(c(=O)oc2c1)CCCCC3 (centres unmarked) | -59.2% |
| Clc1ncc(CN2CCN(Cc3ccccc3)CC2)s1 | -4.52% |
| O=C(NCC1CCCN(Cc2ccccc2F)C1)c1cccc(C(F)(F)F)c1 (centres unmarked) | -52.1% |
| O=C(CN1CCCN(S(=O)(=O)c2ccc(Br)s2)CC1)Nc1ccc(Cl)cc1 | -28.7% |
| COc1ccc(C(=O)N/C(=C\c2ccc([N+](=O)[O-])cc2)C(=O)NC(CCSC)C(=O)O)cc1 (centres unmarked) | 9.2% |
| Cl.O=C(CCN1CCCCCC1)Nc1ccc(F)cc1 | -42.8% |
| Cc1ccc(S(=O)(=O)CC(=O)N2CCCCCC2)cc1 | 13.6% |
| CCOC(=O)C(C)Sc1nc(C2CC2)cc(C(F)(F)F)c1C#N (centres unmarked) | 5.04% |
| CCN(CC)CCn1c(=N)n(CC(O)c2ccco2)c2ccccc21.Cl (centres unmarked) | -73.2% |
| O=C(Cc1ccsc1)NCc1ccccc1F | 17.1% |
